Compound activity from PubChem BioAssay.
A selection: hits, their analogues and other compounds. The true share with any hit is near 11%.
FBPA coupling cs – coupling enzyme interference in Giardia aldolase counter-screen | coupling enzyme system counterscreen, AmpLite Red fluorescence | activity change, negative = inhibition, % at 58.2 µM, hits read low | actives 0.67% (n = 290,000); in the data active = activity change below about -30%
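Counterscreen lacking aldolase: glyceraldehyde-3-phosphate coupling-enzyme reagent preincubated 10 min at RT with compound (at 57.5 uM final), then substrate/coupling system with AmpLite Red added; fluorescence read at 525/598 nm after 20 min RT.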
Tau fluor cs – counter-screen for tau fibril formation inhibitors; tau K18 P301L Alexa594 fluorescence, heparin fibrillization; Potency, µM (titrated, usually from 57.7 µM); actives 0.93% (n = 280,000); AID 1463; also: nearly all actives have a fitted effect of over 55% in size
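Human K18 P301L tau (15 uM unlabeled plus 0.24 uM Alexa 594-labeled, final) in 100 mM sodium acetate pH 7 was mixed with compound and 20 uM heparin and incubated 6 hr at 37 C.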
Sfp inh – inhibitors of Bacillus subtilis Sfp phosphopantetheinyl transferase; Potency, µM, usual class: inhibitors; Q9F4F7; actives 3.5% (n = 310,000); AID 1490; Biochemical Sfp PPTase activity, qHTS;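 also: the enzyme is Sfp with the accession as filed and its product quenches rhodamine fluorescence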
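After 15 min at room temperature with compound, 15 nM Sfp received 5 uM rhodamine-CoA plus 12.5 uM BHQ-2-ybbR (50 mM Hepes pH 7.6, 10 mM MgCl2). Rate came from the fluorescence difference over 30 min, ex 525/em 598 nm.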
G9a inh – blocks human histone lysine methyltransferase G9a; G9a H3K9 monomethylation, AlphaScreen, 2 h; Potency, µM (highest dose often 102 µM), hits mostly inhibitors; actives 8.8% (n = 350,000); AID 504332; also: nearly all actives have a fitted effect of over 75% in size
Target sequence (Q96KQ7 913-1193 limits assumed): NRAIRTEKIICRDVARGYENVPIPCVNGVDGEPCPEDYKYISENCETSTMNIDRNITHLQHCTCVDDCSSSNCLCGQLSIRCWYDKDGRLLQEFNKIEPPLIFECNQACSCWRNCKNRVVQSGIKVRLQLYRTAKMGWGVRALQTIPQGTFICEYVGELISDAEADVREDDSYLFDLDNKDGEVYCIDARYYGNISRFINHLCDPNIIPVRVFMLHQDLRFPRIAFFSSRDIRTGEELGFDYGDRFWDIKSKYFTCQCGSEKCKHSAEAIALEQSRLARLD
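Step 1: enzyme (final 20 nM) with compound, 15 min RT. Step 2: substrate peptide 500 nM and SAM 20 uM, 2 h RT. Step 3: anti-H3K9me1 antibody and AlphaScreen beads, 10 min, then plate read.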
Tau fibril FP – inhibitors of human tau fibril formation | P10636 | K18 P301L tau heparin fibrillization, Alexa594 FP, 6 h | Potency, µM (titrated, usually from 57.7 µM), hits mostly inhibitors | actives 0.39% (n = 280,000); also: nearly all actives have a fitted effect of over 55% in size
Target sequence (P10636 561-689 P618L limits assumed): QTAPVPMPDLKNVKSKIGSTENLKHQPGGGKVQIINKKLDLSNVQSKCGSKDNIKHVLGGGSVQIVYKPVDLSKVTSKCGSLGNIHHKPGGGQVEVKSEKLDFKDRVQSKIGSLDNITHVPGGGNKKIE
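Human tau K18 […] P301L fragment, 15 uM unlabeled plus 0.24 uM Alexa 594-labeled tau (final), with compound and 20 uM heparin in 100 mM sodium acetate pH 7; 6 hr at 37 C, then Alexa 594 FP read.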
Tau ThT inhib – blocks human tau fibril formation measured by thioflavin T; AID 1460; recombinant tau K18 P301L (four-repeat tau fragment), heparin-induced fibrillization, ThT fluorescence; P10636; actives 2.1% (n = 270,000); Potency, µM (doses to about 57.4 µM), hits mostly inhibitors; also: nearly all actives have a fitted effect of over 55% in size
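In this qHTS, human K18 P301L tau is incubated with compound and heparin for 6 hr at 37 C, and Thioflavin T fluorescence then reports fibril load.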
A number is an active result; ! = not confirmed by another sample; [ ] = another dose, or the depositor's remark. Unless noted, calls follow the shape of the dose curve; as a rule, active = well fitted curve in the direction sought with a large enough effect; inconclusive = small, poorly fitted or top-dose-only effect, or another doubt; inactive = no such curve, though single readings can be large; an effect the other way counts as inactive or inconclusive.

What do the screens show for `O=C(CN(Cc1ccc(F)cc1)C(=O)c1csnn1)NC1CCCC1`?
FBPA coupling cs: inactive; Sfp inh: inactive; G9a inh: inactive

What do the screens show for `CC(C)=CC[C@@H](O)C1=CC(=O)c2c(O)ccc(O)c2C1=O`?
Tau fluor cs: inconclusive; Sfp inh: 50.1µM; G9a inh: 6.31µM; Tau fibril FP: 12.6µM; Tau ThT inhib: 4.47µM

What do the screens show for `COc1ccc2[nH]c3c(c2c1)CCN1C(=O)N([C@@H](C)C(=O)NCCc2ccc(F)cc2)C(=O)[C@]31C`?
FBPA coupling cs: inactive; Sfp inh: inactive; G9a inh: 50µM

How did O=C(NCC(=O)N(Cc1cccs1)C(C(=O)NC1CCCCC1)c1ccco1)c1ccco1 (stereo unspecified) do in these assays?
FBPA coupling cs: inactive; Tau fluor cs: inactive; Sfp inh: inactive; G9a inh: inactive; Tau fibril FP: inactive; Tau ThT inhib: inactive

What do the screens show for `CCOC(=O)c1sc(Nc2ccccc2)nc1C`?
FBPA coupling cs: inactive; Tau fluor cs: inconclusive; Sfp inh: inactive; G9a inh: inactive; Tau fibril FP: inactive; Tau ThT inhib: inactive

What do the screens show for `CCOC(=O)c1ccc(Nc2nc(C)nc3c2nnn3Cc2ccccc2)cc1`?
FBPA coupling cs: inactive; Sfp inh: inconclusive; G9a inh: inactive

Results for COc1ccc(NC(=O)CN(C)CC(=O)Nc2ccccc2SC)cc1 ?
FBPA coupling cs: inactive; Tau fluor cs: inactive; Sfp inh: inconclusive; G9a inh: 8.9µM; Tau fibril FP: inactive; Tau ThT inhib: inactive

What do the screens show for `CCc1ccc2c(COC(=O)c3n[nH]c4ccccc34)cc(=O)oc2c1`?
FBPA coupling cs: inactive; Tau fluor cs: inconclusive; Sfp inh: inactive; G9a inh: 35µM; Tau fibril FP: inconclusive; Tau ThT inhib: inconclusive

Results for Oc1ccccc1NCC(O)Cn1ccc2ccccc21 (stereo unspecified) ?
FBPA coupling cs: inactive; Tau fluor cs: 20µM[quencher]; Sfp inh: inactive; G9a inh: 28.2µM; Tau fibril FP: inactive; Tau ThT inhib: 14.1µM

What do the screens show for `CCN(CC)S(=O)(=O)c1cccc(NC(=O)C2SC(=Nc3ccc(C)cc3C)C(C(=O)NC(C)COC)=C2N)c1` (stereo unspecified)?
FBPA coupling cs: inactive; Tau fluor cs: 25.1µM[quencher]; Sfp inh: inactive; G9a inh: inconclusive; Tau fibril FP: inactive; Tau ThT inhib: inactive

How did Cc1ccc(-n2c(-c3cnccn3)n[nH]c2=S)cc1 do in these assays?
FBPA coupling cs: inactive; Tau fluor cs: inactive; Sfp inh: 56µM; G9a inh: 7.9µM; Tau fibril FP: inactive; Tau ThT inhib: inactive

Results for COc1cccc(C(=O)Nc2ccc3nc(SCC(=O)N4CCc5ccccc54)sc3c2)c1 ?
Tau fluor cs: inactive; G9a inh: inactive; Tau fibril FP: inconclusive; Tau ThT inhib: inconclusive

How did CN1CC[n+]2cnc3ccccc3c21 do in these assays?
FBPA coupling cs: inactive; Tau fluor cs: inactive; Sfp inh: inconclusive; G9a inh: 2.5µM; Tau fibril FP: inactive; Tau ThT inhib: inactive

Results for COc1ccc(CNC(=O)CCCNC(=O)c2ccc(Cl)cc2)cc1OC ?
FBPA coupling cs: inactive; Sfp inh: inactive; G9a inh: inactive

Results for COc1ccccc1-c1nc(-c2ccc(Br)o2)no1 ?
FBPA coupling cs: inactive; Tau fluor cs: inactive; Sfp inh: inactive; G9a inh: 50µM!; Tau fibril FP: inactive; Tau ThT inhib: inactive

Results for CN1CCCC(CN2c3ccccc3Sc3ccccc32)C1 (stereo unspecified) ?
FBPA coupling cs: inactive; Sfp inh: inactive; G9a inh: inactive[12.7 µM]

How did CCCCCCCCCCOC(=O)Cn1c(COc2ccccc2)[n+](C)c2ccccc21 do in these assays?
FBPA coupling cs: inactive; Sfp inh: 39.8µM; G9a inh: inactive

What do the screens show for `Cc1ccc(C)c(N2CCN(C(=O)c3ccc4c(c3)c(C)c(C)n4C)CC2)c1`?
FBPA coupling cs: inactive; Tau fluor cs: inactive; Sfp inh: inactive; G9a inh: 32µM; Tau fibril FP: inactive; Tau ThT inhib: inactive

Results for O=C(c1ccc(Cl)cc1)C1CCN(C(=O)c2ccc(F)cc2)CC1 ?
FBPA coupling cs: inactive; Sfp inh: inactive

How did Nc1nonc1-n1nnc(C(=O)N/N=C/c2cccc(O)c2)c1CN1CCCC1 do in these assays?
Sfp inh: inactive; G9a inh: 45µM

Results for O=[N+]([O-])c1ccc(/C=N/NC(=S)Nc2ccccc2C(F)(F)F)o1 ?
FBPA coupling cs: inactive; Tau fluor cs: inactive; Sfp inh: inactive; G9a inh: 20µM; Tau fibril FP: inactive; Tau ThT inhib: inconclusive

Results for CCOC(=O)c1c(NC(=O)c2noc3c2CCCC3)sc(C)c1C ?
FBPA coupling cs: inactive; Tau fluor cs: inactive; Sfp inh: 31.6µM; G9a inh: 28.2µM; Tau fibril FP: inactive; Tau ThT inhib: inactive

How did C=CCn1c(NC(=O)c2ccc(Br)o2)c(S(=O)(=O)c2ccccc2)c2nc3ccccc3nc21 do in these assays?
FBPA coupling cs: inactive; Tau fluor cs: inactive; Sfp inh: inactive; G9a inh: inconclusive; Tau fibril FP: inconclusive; Tau ThT inhib: 20µM

Results for COC(=O)C1=C(C)N=C2SC(C#N)=C(N)N2C1c1cc(OC)c(OC)c(OC)c1 (stereo unspecified) ?
FBPA coupling cs: inactive; Tau fluor cs: inactive; Sfp inh: inactive; G9a inh: inactive; Tau fibril FP: inactive; Tau ThT inhib: inactive

What do the screens show for `CC[n+]1ccc(/C=C/c2c[nH]c3ccccc23)cc1`?
FBPA coupling cs: inactive; Sfp inh: inactive

How did Cc1ccc(CN(C)C(=O)c2ccccc2Oc2ccccc2)o1 do in these assays?
FBPA coupling cs: inactive; Tau fluor cs: inactive; Sfp inh: 14.1µM; G9a inh: inconclusive; Tau fibril FP: inactive; Tau ThT inhib: inconclusive

How did COc1cccc(N2CC(C(=O)Nc3nnc(SCC(=O)N4CCCC4)s3)CC2=O)c1 (stereo unspecified) do in these assays?
Sfp inh: inactive; G9a inh: inconclusive

How did COc1ccc(Cl)cc1NC(=O)N1CCN(c2ccccc2OC)CC1 do in these assays?
FBPA coupling cs: inactive; Tau fluor cs: inactive; Sfp inh: inactive; G9a inh: inactive; Tau fibril FP: inactive; Tau ThT inhib: inactive

What do the screens show for `COc1cccc(C(=O)N(Cc2sccc2C)C2CCS(=O)(=O)C2)c1` (stereo unspecified)?
Tau fluor cs: inactive; G9a inh: inactive; Tau fibril FP: inactive; Tau ThT inhib: inactive

What do the screens show for `COc1ccccc1CNC(=O)c1sccc1-c1ccccc1`?
FBPA coupling cs: inactive; Sfp inh: inactive; G9a inh: inactive

Results for Cc1ccc(CN2CCCn3nc(C(=O)NCCc4ccccc4Cl)cc3C2=O)cc1 ?
Tau fluor cs: inactive; G9a inh: inactive[12.7 µM]; Tau fibril FP: inactive; Tau ThT inhib: inactive

Results for O=C1NCC2=C1C(c1ccccc1)Nc1ccccc1N2 (stereo unspecified) ?
FBPA coupling cs: -41.3; Tau fluor cs: inactive; Sfp inh: inactive; G9a inh: inactive[12.7 µM]; Tau fibril FP: inactive; Tau ThT inhib: inconclusive

Results for COCCSc1nnc(NC(=O)C2CC(=O)N(c3ccccc3)C2)s1 (stereo unspecified) ?
FBPA coupling cs: inactive; Tau fluor cs: inactive; Sfp inh: inactive; G9a inh: inactive; Tau fibril FP: inactive; Tau ThT inhib: inactive
